Assay outcomes: PubChem BioAssay, several laboratories
M1 antag: blocks the rat M1 muscarinic receptor response to acetylcholine. P08482. CHO-M1 cells, Fluo-4 calcium, ACh EC80 antagonist mode; active compounds read low. B-score at 10 µM. hit rate 3.4% among 64,000;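 active = calcium fluorescence response, raw or row-and-column corrected B-score, differing from the plate sample mean either way at a set confidence level, mostly lower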
Target sequence (P08482 whole entry, looked up): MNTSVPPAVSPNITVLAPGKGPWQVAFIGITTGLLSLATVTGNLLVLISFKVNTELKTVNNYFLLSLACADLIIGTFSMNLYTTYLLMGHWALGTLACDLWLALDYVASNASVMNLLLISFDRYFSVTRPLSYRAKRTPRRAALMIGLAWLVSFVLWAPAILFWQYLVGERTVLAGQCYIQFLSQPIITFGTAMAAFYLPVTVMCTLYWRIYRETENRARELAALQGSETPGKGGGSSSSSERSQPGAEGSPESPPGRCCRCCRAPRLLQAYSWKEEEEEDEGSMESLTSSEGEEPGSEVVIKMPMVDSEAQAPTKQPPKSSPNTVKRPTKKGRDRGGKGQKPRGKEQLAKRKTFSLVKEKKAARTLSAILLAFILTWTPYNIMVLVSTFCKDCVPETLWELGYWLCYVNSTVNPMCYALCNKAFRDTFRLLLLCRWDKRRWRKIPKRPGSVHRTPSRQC
WNV NS2B-NS3 inh: WNV NS2B-NS3 proteinase inhibition; P06935; WNV NS2B-NS3 protease, fluorogenic substrate Ex360/Em465; active compounds read low; z-score (concentration not given with the values); hit rate 0.18% among 65,000; in the data active = z-score below about -3
D1 allo mod: allosterically modulates the human D1 dopamine receptor. hit rate 5.9% among 58,000. P21728. HEK293 D1, CRE-luciferase, dopamine EC30 potentiation; actives deviate in either direction. B-score at 10 µM. AID 641;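 active = luminescence count or its row- and column-corrected plate score outside the 99.7% band of the plate's sample wells, on either side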
Htt clearance: mutant huntingtin protein clearance; HeLa Exon1htt(103Q)mCFP, aggregate imaging; zero = plate's median compound well; inhibition, % at 1.5 µM; hit rate 0.42% among 47,000; AID 853;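 active = inhibition of aggregate fluorescence above about 70%, also judged a hit by eye on the cell image, limit read from the data, passing the limit was not always enough; inconclusive = no rule stated for this call; inactive = not judged a hit on image review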;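 also: cells exposed to compound for three days before fixation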
M1 agonist: M1 muscarinic receptor agonism; B-score at 10 µM; hit rate 3% among 64,000; CHO-M1 cells, Fluo-4 calcium fluorescence, agonist mode; active compounds read high;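 active = fluorescence rise, raw or as B-score row- and column-corrected plate score, outside the 99.7% band of its plate's samples, either direction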
Numbers stand for hits; n = inactive; u = inconclusive; x = not tested or not shown. The list is not random: actives were taken first. Their share in the collection is about 8.9%.

SMILES	M1 antag	WNV NS2B-NS3 inh	D1 allo mod	Htt clearance	M1 agonist
Cc1ccccc1C(=O)c1c[nH]c(C(=O)NCc2ccco2)c1	x	x	x	n	x
CCn1c(CCNC(=O)c2ccc(OC)c(OC)c2)nc2ccccc21	n	n	-4.9	n	n
CCOC(=O)N1CCC(Nc2ccc3nnc(-c4ccccc4)n3n2)CC1	n	n	-3	x	n
CC(C)C(=O)Nc1ccc(-c2nc3cccnc3o2)cc1	n	n	-3.2	n	n
CCc1nn2cc(-c3ccccc3)nc2s1	n	n	-8.3	x	n
O=C(Nc1ccc2c(c1)OCCO2)c1cccnc1	n	n	-3.2	x	n
CCc1nc(OCCN(CC)CC)c2oc3ccccc3c2n1	n	n	n	x	n
CCN(CC)S(=O)(=O)c1ccc(/C(O)=C(\C#N)c2nc3ccccc3n2C)cc1	n	n	-2.2	n	n
N#Cc1c2n(c3c(=O)n(Cc4ccccc4)cnc13)CCCC2	n	n	n	n	n
CCc1ccc(N/C(SC)=C(/C#N)C(N)=O)cc1	n	n	n	n	n
CCCCCCC(=O)Nc1c(O)c2ccccc2[nH]c1=O	n	n	-3.1	x	n
CCCc1nc2ccccc2n2cc3c(=O)n(C)c(=O)n(C)c3c12	n	n	n	n	n
COCC(=O)NC1CCN(C(=O)NCc2ccccc2)CC1	n	n	n	x	n
O=C(NCc1ccco1)c1ccc(=O)[nH]n1	n	n	x	72	n
O=C(Nc1ccc(O)cc1)c1ccc(C(=O)c2ccccc2)o1	n	n	-3.19	n	n
COc1ccc(S(=O)(=O)NCCSCc2ccco2)cc1Cl	n	n	x	x	n
CN(C)c1ccc(Nc2nc(-c3cccnc3)cs2)cc1	n	n	-2.8	x	n
COc1cc2nc(-c3cccs3)oc(=O)c2cc1OC	n	n	5.6	n	n
Cc1ccc(-n2nc3c(c2NC(=O)c2ccccc2Br)CS(=O)C3)cc1 (stereo not given)	n	n	n	n	n
O=C(CSc1nnc(CN2CCOCC2)n1-c1ccccc1)N1CCc2ccccc21	n	n	n	x	n
COC(=O)c1cc2c(=O)n3ccccc3nc2n(C(C)C)c1=N	n	n	n	n	n
CN(CC1CCCO1)S(=O)(=O)c1ccc(C(=O)Nc2nc3cc4c(cc3s2)OCO4)cc1 (stereo not given)	n	n	-4.4	x	n
COc1ccc(NC(=O)c2cc(-c3ccc(C)o3)nc3ccccc23)cc1OC	n	n	-4.7	n	n
Cn1c(CCCNC(=O)c2ccccc2)nc2ccccc21	n	n	-3.5	n	n
O=C(OCC1OC2C(Oc3nc(=O)ccn32)C1O)c1ccccc1 (stereo not given)	n	n	n	n	n
SMILES	M1 antag	WNV NS2B-NS3 inh	D1 allo mod	Htt clearance	M1 agonist
CCCc1nc(SCC(N)=O)[nH]c(=O)c1CC	n	n	-2.8	x	n
COC(=O)c1ccccc1NC(=O)c1cc(-c2ccc(OC)c(OC)c2)on1	n	n	n	71	n
CCOC(=O)c1ccc2ncc(C(=O)OCC)c(NCCN(C)C)c2c1	n	n	2.9	n	n
CCOC(=O)C(C)Sc1nc2c(c(=O)[nH]c(=O)n2C)n1CCc1ccccc1 (stereo not given)	n	n	5.6	x	n
CCN(c1cccc(C)c1)S(=O)(=O)c1cccc(C(=O)O)c1	x	x	x	n	x
CCOC(=O)c1c(C)n(C)c2ccc(OC)c(NC(=O)CN3CCCCC3)c12	n	-3.4	x	n	n
COC(=O)c1c(NC(=O)C2CC2)sc2c1CCCC2	n	-3.6	n	n	n
CCCCNC(=O)c1cnc2n(c1=O)CCS2	n	n	x	n	n
COc1ccc(OC)c(NC2=NC3(CCCC3)N=C(N)N2)c1	n	n	x	n	n
Cc1ccc2cc3cc(C(=O)N(C)C4CCCCC4)oc3nc2c1	n	n	-3.5	x	n
C/C(Cl)=C/Cn1c(SCC(C)C)nc2c1c(=O)[nH]c(=O)n2C	n	n	14	x	n
CCN1CCCC1CNC(=O)C1CCN(Cc2nc(-c3cccc(Br)c3)oc2C)CC1 (stereo not given)	n	n	n	x	n
O=C(O)Cn1nnnc1-c1ccc(F)cc1	n	n	n	x	-2
O=C(CCCOc1ccc(Cl)cc1Cl)N1CCN(c2ccccn2)CC1	n	n	n	x	n
COc1ccc(S(=O)(=O)N2CCN(c3c(C)cccc3C)CC2)cc1OC	n	n	n	x	n
CCCCCCn1c(CN2CCCCC2CC)nc2c1c(=O)n(C)c(=O)n2C (stereo not given)	n	n	n	x	n
Cc1nnc(SCC(=O)NCCc2ccccc2)[nH]c1=O	n	n	n	n	n
Cc1ccc(-c2nc(-c3cccnc3)no2)cc1	n	n	-4.9	n	n
COc1cccc(/C=N/n2c(SC)nnc2-c2ccccc2)c1O	n	n	n	x	7.2
COc1cc(C2/C(=C(/O)c3ccc(F)cc3)C(=O)C(=O)N2CCCC(=O)O)ccc1O (stereo not given)	n	n	-3.9	x	n
CCCCOCCCNC(=O)C1CCCCC1	n	n	n	x	n
COc1ccccc1Nc1nc(N)nc(CSc2nc(C)cc(C)n2)n1	n	n	n	n	n
O=C1C2=C(SCCS2)C(=O)N1CCCO	n	n	n	n	7.9
CCn1c2ccccc2c2nnc(SCC(=O)NCCOC)nc21	n	n	n	n	n
CN(C)c1ccc(P(=O)(OCc2ccccc2)C(O)c2ccncc2)cc1 (stereo not given)	n	n	n	74	n
SMILES	M1 antag	WNV NS2B-NS3 inh	D1 allo mod	Htt clearance	M1 agonist
CN=C1SC(CC(=O)Nc2ccccc2F)C(=O)N1C (stereo not given)	n	n	n	x	n
CCCCCn1c(=NC(=O)c2ccco2)c(C(=O)OCC)cc2c(=O)n3ccccc3nc21	n	n	n	n	n
Cc1nn(C(=O)CCCC(=O)n2nc(C)c(Cl)c2C)c(C)c1Cl	n	n	n	n	n
Cc1noc(C)c1C(=O)N1CCN(Cc2ccccc2)CC1	x	x	x	n	x
CC1CN(Cc2nc3c(c(=O)n(C)c(=O)n3C)n2Cc2ccc(Cl)cc2)CC(C)O1 (stereo not given)	n	n	n	x	n
Cc1ccc2oc(=O)c3cnn(CC(=O)N4CCCc5ccccc54)c3c2c1	2.1	n	n	n	n
CNC(=O)CN(c1cc(C)ccc1C)S(C)(=O)=O	n	n	n	n	n
COc1cccc(C(=O)OC(C)CN2CCCC2)c1 (stereo not given)	n	n	n	x	n
CC1Cc2cc(/C(O)=C3\C(=O)C(=O)N(CCN(C)C)C3c3ccccc3F)ccc2O1 (stereo not given)	n	n	x	80.4	n
CC1CN(S(=O)(=O)c2cccc(C(=O)OCc3cc(=O)oc4cc(O)ccc34)c2)CC(C)O1 (stereo not given)	n	n	-4.3	n	n
